Measurements from the supplement of paper PMC12340641.
Where a name gives a salt, the structure may show the parent alone.

Columns and labels:
[1] = target: IKZF1 (dCK*-IKZF1 fusion in HEK293FT) (UniProt Q13422); experiment: inhibition of IKZF1 HTRF signal (DMSO = 0%, pomalidomide 10 uM = 100%); higher = lower IKZF1 protein level; settings: compound concentration: 5 uM, overnight (~20 h)
Method in brief: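 HEK293FT cells stably expressing a dCK*-IKZF1 fusion (2000/well, 384-well) were treated overnight at 37 °C with 5 μM compound in single wells. They were then lysed 30 min at room temperature, and lysate was incubated overnight with a commercial HTRF total-IKZF1 antibody kit. The time-resolved FRET ratio (665/620 nm) was background-subtracted. Percent inhibition of IKZF1 signal was normalised per plate to vehicle (0%) and a reference degrader (100%).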

[2] = system: HEK293FT dCK*-only; experiment: relative growth in counter assay (no AraC = 100%, AraC + DMSO = 0%); higher = more growth rescue independent of IKZF1; settings: compound concentration: 5 uM; AraC concentration: 0.3 uM; overnight pretreatment + 4 days AraC
Method in brief: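 In 384-well plates, 300 HEK293FT cells per well expressing an engineered kinase construct alone got 5 μM compound 2 h after seeding. After overnight at 37 °C, 0.3 μM nucleoside suicide substrate plus medium was applied for 4 days. Counting of Hoechst 33342-stained nuclei by imaging on day 5 was normalised per plate, with 100% for no-substrate wells and 0% for substrate plus vehicle.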

[3] = system: HEK293FT dCK*-IKZF1; experiment: relative growth recovery (pomalidomide 10 uM = 100%, DMSO = 0%); higher = more growth rescue (IKZF1 fusion degradation); settings: compound concentration: 5 uM; AraC concentration: 0.3 uM; overnight pretreatment + 4 days AraC
Method in brief: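 On day 5, whole-well imaging was used to count Hoechst 33342-stained nuclei of HEK293FT cells stably carrying a deoxycytidine kinase–IKZF1 fusion. These cells had received 5 μM compound 2 h after seeding, followed after overnight at 37 °C by a nucleoside suicide substrate at 0.3 μM plus medium for 4 days. Growth recovery was normalised on each plate against a reference degrader and vehicle, which defined 100% and 0%, and values are duplicate means from separate days.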

IKZF1 (dCK*-IKZF1 fusion in HEK293FT), sequence (Q13422 whole entry, looked up, the tested form may be a part): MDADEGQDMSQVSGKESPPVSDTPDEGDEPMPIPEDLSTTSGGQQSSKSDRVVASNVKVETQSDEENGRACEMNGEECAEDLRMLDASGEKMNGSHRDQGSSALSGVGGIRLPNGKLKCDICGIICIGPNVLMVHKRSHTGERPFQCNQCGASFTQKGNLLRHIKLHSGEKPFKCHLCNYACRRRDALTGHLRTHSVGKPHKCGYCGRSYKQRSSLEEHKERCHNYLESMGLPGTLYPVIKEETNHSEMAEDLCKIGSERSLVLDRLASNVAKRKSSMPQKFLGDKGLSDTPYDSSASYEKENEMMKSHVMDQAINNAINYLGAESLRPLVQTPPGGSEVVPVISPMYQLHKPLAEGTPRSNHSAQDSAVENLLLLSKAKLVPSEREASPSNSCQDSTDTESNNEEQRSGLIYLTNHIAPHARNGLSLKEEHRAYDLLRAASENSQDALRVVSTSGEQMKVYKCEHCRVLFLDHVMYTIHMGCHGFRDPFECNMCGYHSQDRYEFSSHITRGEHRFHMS

Structure (SMILES): O=C(O)c1cc([N+](=O)[O-])ccc1NCCCc1ccccc1
- inhibition of IKZF1 HTRF signal [1]: -22.5%
- relative growth in counter assay [2]: -2.81%
- relative growth recovery [3]: -1.86%

Structure (SMILES): CNCC(O)c1ccc(O)c(O)c1 (racemic) [DL-Adrenaline]
- inhibition of IKZF1 HTRF signal [1]: 10.3%
- relative growth in counter assay [2]: -3.86%
- relative growth recovery [3]: -4.26%

Structure (SMILES): CC(C)/N=c1\cc2n(-c3ccc(Cl)cc3)c3ccccc3nc-2cc1Nc1ccc(Cl)cc1
- inhibition of IKZF1 HTRF signal [1]: 16.2%
- relative growth in counter assay [2]: -8.1%
- relative growth recovery [3]: 0.915%

Structure (SMILES): OCCN=CCNc1ccc(NCCNCCO)c2c(O)c3c(O)ccc(O)c3c(O)c12 [Mitoxantrone HCl]
- inhibition of IKZF1 HTRF signal [1]: -45.5%
- relative growth in counter assay [2]: -34.8%
- relative growth recovery [3]: -13.6%

Structure (SMILES): Cc1cc(/C=C/c2ccc3cc(N(C)C)ccc3[n+]2C)c(C)n1-c1ccccc1.Cc1cc(/C=C/c2ccc3cc(N(C)C)ccc3[n+]2C)c(C)n1-c1ccccc1 [pyrvinium]
- inhibition of IKZF1 HTRF signal [1]: 76.3%
- relative growth in counter assay [2]: -34.4%
- relative growth recovery [3]: -13.1%

Structure (SMILES): CCCCC(F)(F)C(=O)CC[C@H]1[C@H](O)CC(=O)[C@@H]1CCCCCCC(=O)O [Lubiprostone]
- inhibition of IKZF1 HTRF signal [1]: -43.7%
- relative growth in counter assay [2]: -3.38%
- relative growth recovery [3]: -1.27%

Structure (SMILES): Nc1nc2c(ccc3ccccc32)s1
- inhibition of IKZF1 HTRF signal [1]: -31%
- relative growth in counter assay [2]: 4.08%
- relative growth recovery [3]: 0.375%

Structure (SMILES): CC[N+](CC)(CC)CC(=O)Nc1c(C)cccc1C
- inhibition of IKZF1 HTRF signal [1]: -32.9%
- relative growth in counter assay [2]: -2.01%
- relative growth recovery [3]: -0.165%

Structure (SMILES): CC(=NNc1nnc2c(n1)[nH]c1c(C)cccc12)c1ccccn1
- inhibition of IKZF1 HTRF signal [1]: 40.7%
- relative growth in counter assay [2]: -31.6%
- relative growth recovery [3]: -12.7%

Structure (SMILES): Cc1cc(C)c(C2=NOC3C4CCC(C4)C23)c(C)c1 (stereo unspecified)
- inhibition of IKZF1 HTRF signal [1]: -34%
- relative growth in counter assay [2]: 1.92%
- relative growth recovery [3]: -0.34%

Structure (SMILES): O=C1Nc2ccc(Cl)cc2[C@@](C#CC2CC2)(C(F)(F)F)O1 [Efavirenz]
- inhibition of IKZF1 HTRF signal [1]: 19.7%
- relative growth in counter assay [2]: 3.1%
- relative growth recovery [3]: 2.08%

Structure (SMILES): CC(C)(C)CC(C)(C)c1ccc(O)c(Cc2ccc(Cl)cc2Cl)c1
- inhibition of IKZF1 HTRF signal [1]: 115%
- relative growth in counter assay [2]: -6.45%
- relative growth recovery [3]: -7.76%
